The values below come from PubChem BioAssay (NCI).

This is part of a sample that, as a whole, favours compounds with a hit. Of some 83,000 tested, about 20% had one in any assay.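 Growth was measured after 48 h exposure to one concentration of compound in 96-well plates. Values under 10 count as active.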 Unmarked numbers belong to inactive results. Active and inactive are the calls of the source.

The subject of one assay is OVCAR-3 ovarian. Nature of the assay: NCI-60 one-dose screen, 48 h (100 = growth as untreated, 0 = no growth, -100 = all killed). The following applies: 10 µM unless noted.
`Cc1ccc2c(C3C(C#N)=C(N)Oc4cc5ccccc5cc43)cc(=O)oc2c1` (stereo not drawn): the growth is -4.72% (active).

Regarding `Oc1ccc(Cl)cc1Sc1cc(Cl)ccc1O`, the growth is 77%.

As for `CCc1cccc(-c2ccccc2)c1`, the growth is 109%.

As to `CCCCNc1cc(C(=O)O)cc(S(N)(=O)=O)c1Oc1ccccc1`, the growth was 115%.

For `Clc1ccc2c(c1)nnn1c3ncccc3c(Br)c21`, the growth is 70.8%.

As for `Cc1ccc(-c2nc3c(N=Nc4ccc(S(N)(=O)=O)cc4)c(N)nn3c(N)c2C#N)cc1`, the growth was 23.6%.

On to `O=C(C[n+]1ccccc1Cl)c1ccc2c(c1)CCCC2`, for which the growth is 93.6%.

Consider `COC(=O)CCCNS(=O)(=O)c1cc(C(=O)Nc2ccc(NC(=O)c3cc(S(=O)(=O)NCCCC(=O)OC)c(O)c(O)c3O)cc2)c(O)c(O)c1O`, for which the growth is 102%.

As for `CC(NCCC(c1ccccc1)c1ccccc1)c1ccccc1` (stereo not drawn), the growth was 78.4%.

Take `CC/C(=C(\CC)c1ccc(OCCN(CC)CC)cc1)c1ccc(OCCN(CC)CC)cc1`: the growth is 45.5%.

On to `Cc1ccc(N(CC2=NCCN2)c2cccc(O)c2)cc1`, for which the growth is 112%.

On to `COc1ccc(C[C@H](N)C(=O)N[C@@H]2[C@@H](CO)OC(n3cnc4c(N(C)C)ncnc43)[C@@H]2O)cc1` (stereo partly drawn), for which the growth is -94.7% (active).

On to `CC1=C2C(=C[C@@](C)(CO)[C@@H]2OC(=O)N(C)CCN(C)C(=O)OC(C)(C)C)C(=O)[C@](C)(O)C12CC2`, for which the growth is 3.63% (active).

As to `CC(=O)N1N=C(CCC(=O)c2nc3ccc([N+](=O)[O-])cc3[nH]2)OC1c1ccc(O)cc1` (stereo not drawn), the growth was 103%.

`CC1CCc2cc(F)cc3c(=O)c(C(=O)O)cn1c23` (stereo not drawn): the growth is 114%.

On to `OCCOCC(F)(F)F`, for which the growth is 109%.

Take `O=C(O)c1cn(C2CC2)c2cc(N3CCN(C(=O)CSc4nc(NS(=O)(=O)c5ccccc5)cc(=O)[nH]4)CC3)c(F)cc2c1=O`: the growth was 83.9%.

For `c1coc(CSc2ncnc3nc[nH]c23)c1`, the growth is 107%.

`CN(C)CC/C=C1\c2ccccc2Sc2ccc(Cl)cc21`: the growth is 74.4%.

Consider `O=C(COc1ccc(Cl)cc1)N1CCN(Cc2ccc3c(c2)OCO3)CC1`, for which the growth is 99.2%.

For `COc1cc(NS(=O)(=O)c2ccc(N)cc2)ncn1`, the growth is 115%.

Take `COC(OC)C1(c2ccccc2)NC(=O)NC1=O` (stereo not drawn): the growth was 126%.

In the case of `CC(=O)Nc1ccc(OC(=O)c2ccccc2O)cc1`, the growth was 110%.

Turning to `C=C1C(=O)O[C@H]2[C@H]1CC/C(COC(=O)c1cccc3ccccc13)=C\CC[C@@]1(C)O[C@@H]21`, the growth is -86.5% (active).

In the case of `COc1ccccc1S(=O)(=O)Nc1ccc2c3c(cc(-c4ccoc4)nc13)C(=O)N2C`, the growth was 74%.

Take `C=C1c2c(Cl)ccc(O)c2C(O)=C2C(=O)[C@]3(O)C(O)=C(C(N)=O)C(=O)[C@@H](N(C)C)[C@@H]3[C@@H](O)[C@H]12`: the growth is -16.2% (active).

In the case of `CN1C(=O)C2(SCC(C(=O)NCC(=O)OC(C)(C)C)N2C(=O)C2CCCCC2)c2ccccc21` (stereo not drawn), the growth is 107%.

Consider `COc1ccc(/C=C/C(=O)c2ccc(-n3cc(CN4CCN(c5cc6c(cc5F)c(=O)c(C(=O)O)cn6C5CC5)CC4)nn3)cc2)cc1OC`, for which the growth was -16.1% (active).

In the case of `Cc1cc[n+](CCCC[n+]2ccc(C)cc2)cc1`, the growth is 106%.

Regarding `Cc1cn(C2CC(F)C(CO)O2)c(=O)[nH]c1=O` (stereo not drawn), the growth was 137%.

`COc1cc2ncnc(Oc3ccc(NC(=O)Nc4ccc(C5(C#N)CCCC5)cc4)c4ccccc34)c2cc1OC`: the growth was 52%.

Regarding `COC(=O)Nc1nc2ccc(Sc3ccccc3)cc2[nH]1`, the growth was -78.1% (active).

In the next assay the test system is HS 578T breast. The description is as above. The following applies: 10 µM unless noted.
On to `Cc1ccc2c(C3C(C#N)=C(N)Oc4cc5ccccc5cc43)cc(=O)oc2c1` (stereo not drawn), for which the growth is 51.6%.

With `Oc1ccc(Cl)cc1Sc1cc(Cl)ccc1O`, the growth is 108%.

As to `CCCCNc1cc(C(=O)O)cc(S(N)(=O)=O)c1Oc1ccccc1`, the growth is 98.5%.

As to `CC(C)Cn1cnc2c3ccccc3nc(NCn3nc(-c4cc(Cl)cc(Cl)c4Cl)oc3=S)c21`, the growth was 116%.

In the case of `Clc1ccc2c(c1)nnn1c3ncccc3c(Br)c21`, the growth is 16.7%.

With `Cc1ccc(-c2nc3c(N=Nc4ccc(S(N)(=O)=O)cc4)c(N)nn3c(N)c2C#N)cc1`, the growth is 39.4%.

For `O=C(C[n+]1ccccc1Cl)c1ccc2c(c1)CCCC2`, the growth is 111%.

For `COc1ccc(C2CC(c3cc(Cl)c(C)cc3OC)=NN2c2ccc(S(N)(=O)=O)cc2)cc1OC` (stereo not drawn), the growth is 101%.

With `CCN(CC)c1ccc(C2CC(c3cc(OC)c(OC)c(OC)c3)=NN2)cc1` (stereo not drawn), the growth is -13.3% (active).

Regarding `COC(=O)CCCNS(=O)(=O)c1cc(C(=O)Nc2ccc(NC(=O)c3cc(S(=O)(=O)NCCCC(=O)OC)c(O)c(O)c3O)cc2)c(O)c(O)c1O`, the growth is 100%.

`CC(NCCC(c1ccccc1)c1ccccc1)c1ccccc1` (stereo not drawn): the growth is 82.8%.

In the case of `Cc1ccc(N(CC2=NCCN2)c2cccc(O)c2)cc1`, the growth was 101%.

Turning to `COc1ccc(C[C@H](N)C(=O)N[C@@H]2[C@@H](CO)OC(n3cnc4c(N(C)C)ncnc43)[C@@H]2O)cc1` (stereo partly drawn), the growth is 11.8%.

With `CC1=C2C(=C[C@@](C)(CO)[C@@H]2OC(=O)N(C)CCN(C)C(=O)OC(C)(C)C)C(=O)[C@](C)(O)C12CC2`, the growth was 93.9%.

As for `CC(=O)N1N=C(CCC(=O)c2nc3ccc([N+](=O)[O-])cc3[nH]2)OC1c1ccc(O)cc1` (stereo not drawn), the growth was 104%.

For `CC1CCc2cc(F)cc3c(=O)c(C(=O)O)cn1c23` (stereo not drawn), the growth was 103%.

For `O=C(O)c1cn(C2CC2)c2cc(N3CCN(C(=O)CSc4nc(NS(=O)(=O)c5ccccc5)cc(=O)[nH]4)CC3)c(F)cc2c1=O`, the growth was 89.1%.

Consider `c1coc(CSc2ncnc3nc[nH]c23)c1`, for which the growth is 106%.

As to `CN(C)CC/C=C1\c2ccccc2Sc2ccc(Cl)cc21`, the growth is 65.6%.

Turning to `O=C(COc1ccc(Cl)cc1)N1CCN(Cc2ccc3c(c2)OCO3)CC1`, the growth was 92.8%.

On to `COc1cc(NS(=O)(=O)c2ccc(N)cc2)ncn1`, for which the growth is 105%.

`COC(OC)C1(c2ccccc2)NC(=O)NC1=O` (stereo not drawn): the growth was 111%.

Consider `CC(=O)Nc1ccc(OC(=O)c2ccccc2O)cc1`, for which the growth is 99.4%.

`COc1cccc(C2CC(c3cc(OC)c(OC)c(OC)c3)=NN2)c1` (stereo not drawn): the growth is 111%.

Turning to `COc1cc(C(=O)N2CCN(C(=O)c3cc(OC)c(OCc4ccccc4)cc3N)CC2)c(N)cc1OCc1ccccc1`, the growth was 109%.

As to `COc1cc2c(cc1OCCCCC(=O)Nc1ccc(-c3nc4ccccc4s3)cc1)N=C[C@@H]1CCCN1C2=O`, the growth was -37.5% (active).

On to `C=C1C(=O)O[C@H]2[C@H]1CC/C(COC(=O)c1cccc3ccccc13)=C\CC[C@@]1(C)O[C@@H]21`, for which the growth is 2.83% (active).

With `COc1ccccc1S(=O)(=O)Nc1ccc2c3c(cc(-c4ccoc4)nc13)C(=O)N2C`, the growth was 56.2%.

For the compound `C=C1c2c(Cl)ccc(O)c2C(O)=C2C(=O)[C@]3(O)C(O)=C(C(N)=O)C(=O)[C@@H](N(C)C)[C@@H]3[C@@H](O)[C@H]12`, the growth is 5.86% (active).

As for `CN1C(=O)C2(SCC(C(=O)NCC(=O)OC(C)(C)C)N2C(=O)C2CCCCC2)c2ccccc21` (stereo not drawn), the growth was 97.5%.

`COc1ccc(/C=C/C(=O)c2ccc(-n3cc(CN4CCN(c5cc6c(cc5F)c(=O)c(C(=O)O)cn6C5CC5)CC4)nn3)cc2)cc1OC`: the growth is 21.5%.

For the compound `O=C(Nc1ccc(Cl)c(Cl)c1)Nc1ccc(Cl)c([N+](=O)[O-])c1`, the growth is 7.04% (active).

As to `Cc1cc[n+](CCCC[n+]2ccc(C)cc2)cc1`, the growth is 104%.

On to `Cc1cn(C2CC(F)C(CO)O2)c(=O)[nH]c1=O` (stereo not drawn), for which the growth was 133%.

Regarding `COc1cc2ncnc(Oc3ccc(NC(=O)Nc4ccc(C5(C#N)CCCC5)cc4)c4ccccc34)c2cc1OC`, the growth was 29.6%.

Turning to `COC(=O)Nc1nc2ccc(Sc3ccccc3)cc2[nH]1`, the growth was 30.3%.
